Each structure is given as a SMILES string. Active and inactive are the calls of the source.

The subject of assay [1] is Plasmodium falciparum Sir2 (PF13_0152, Sir2A). The assay is described as follows: Plasmodium falciparum Sir2A binding compounds – biochemical, small-molecule microarray, 635 nm fluorescence, primary screen (AID 1098).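 Also: score merges spot fluorescence intensity with its signal-to-noise ratio.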 Conditions: fluorescence 635 nm, higher = more signal.
Assay [2] can be described thus: probe aDKK1 binding to arrayed compounds – biochemical, biotinylated probe, 635/667 nm fluorescence, primary screen (AID 1099).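 Also: score merges 667nm spot fluorescence with signal to noise across triplicate slides.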 Conditions: small-molecule microarray, higher = more signal.
Assay [3] in a line: probe aCHRDL2 binding to arrayed compounds – biochemical, biotinylated probe, 635/667 nm fluorescence, primary screen (AID 1100). The conditions noted are these: small-molecule microarray, higher = more signal.
Assay [4] can be described thus: change in splice reporter luminescence, either direction, cell-based, HEK293, spliceosome inhibition project, primary screen (AID 1101).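 Also: HEK293 cells carrying a splicing-competent luciferase reporter gene; test concentration not given here.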 The conditions noted are these: HEK293 splicing luciferase reporter, 24 h, higher = more signal, called active from +8 up or from −8 down. In general terms: In a reporter assay the amount or activity of a reporter protein is the signal.

Assay [5] deals with Fibroblast growth factor 10 (Homo sapiens) (UniProt O15520). The assay can be described thus: compounds binding fibroblast growth factor 10 – biochemical, small-molecule microarray, 635 nm fluorescence, primary screen (AID 1102). Conditions: FGF10 binding, fluorescence 635 nm, higher = more signal.
Assay [6] deals with glycogen synthase kinase-3 (GSK3A per assay name; protocol says GSK3B). The assay is described as follows: compounds binding glycogen synthase kinase-3 – biochemical, small-molecule microarray, 635 nm fluorescence, GSK3A, primary screen (AID 1103). Also: the record names both GSK3A and GSK3B. Conditions: fluorescence 635 nm, higher = more signal.
The target of assay [7] is Epidermal growth factor receptor (Homo sapiens) (UniProt P00533). The assay can be described thus: compounds binding epidermal growth factor receptor – biochemical, small-molecule microarray, 635 nm fluorescence, primary screen (AID 1104).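 Also: score merges 667 nm emission intensity with spot signal to noise over triplicate slides.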 Conditions: EGFR binding, higher = more signal.
For assay [8], the target named is Follistatin-related protein 3 (Homo sapiens) (UniProt O95633). The assay can be described thus: compounds binding follistatin-related protein 3 – biochemical, small-molecule microarray, 635 nm fluorescence, primary screen (AID 1105).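 Also: score merges emission near 667 nm and signal to noise per printed spot across three slides.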 The conditions noted are these: FSTL3 binding, higher = more signal.
The target of assay [9] is Dickkopf-related protein 1 (Homo sapiens) (UniProt O94907). The assay is described as follows: small molecules binding DKK1 protein – biochemical, small-molecule microarray, 635 nm fluorescence scan, primary screen (AID 1106).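 Also: score merges emission near 667 nm with signal to noise over three replicate slides.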 Conditions: higher = more signal.
Assay [10] relates to Inhibin beta A chain (activin A). The assay is described as follows: small molecules binding activin A – biochemical, small-molecule microarray, 635 nm fluorescence scan, primary screen (AID 1107).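 Also: mouse activin A protein probed at 4.33 µg/mL on printed slides; score merges bound-protein fluorescence near 667 nm with spot signal-to-noise.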 Conditions: INHBA, higher = more signal.
Assay [11] relates to Human papillomavirus type 1a protein E7 (residues 44-93). The assay is described as follows: small molecules binding HPV E7 44-93 – biochemical, small-molecule microarray, residues 44-93, 635 nm fluorescence, primary screen (AID 1108).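 Also: E7 fragment applied at 1 µg/mL in TBST for 1 h at 4 C; score combines spot fluorescence with its signal to noise ratio.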 The conditions noted are these: fluorescence 635 nm, higher = more signal.
Assay [12] can be described thus: hepatitis C replication reporter changes, two-sided – Huh7 cells, luciferase reporter, HCV replication inhibitor project, primary screen (AID 1109).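 Also: huh7 hepatoma cells harbouring a luciferase neomycin HCV replicon reporter; luciferase luminescence as measure of HCV replicon replication; test concentration not given here.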 The conditions noted are these: Huh7 HCV replicon luciferase reporter, 48 h; higher = more signal.
Assay [13] concerns the target Left-right determination factor 2 (Homo sapiens) (UniProt O00292). The assay is described as follows: small molecules binding LEFTY2 protein – biochemical, small-molecule microarray, 635 nm fluorescence scan, primary screen (AID 1110). The conditions noted are these: higher = more signal.
The target in assay [14] is Calmodulin-1 (Homo sapiens) (UniProt P0DP23). The assay is described as follows: small molecules binding calmodulin-1 with EGTA – biochemical, small-molecule microarray, Cy5-labelled CALM1, profiling panel (AID 1111).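 Also: labelled calmodulin applied in Tris saline Tween buffer holding calcium plus EGTA and DTT.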 The conditions noted are these: Cy5-CALM1 binding fluorescence, higher = more signal.
The target is the same in assay [15]. The assay can be described thus: small molecules binding Ca-loaded calmodulin-1 – biochemical, small-molecule microarray, Cy5-labelled CALM1, plus calcium, artefact control for SMM control-protein annotation, profiling panel (AID 1112).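 Also: score merges spot fluorescence with signal to noise from triplicate slides.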 The conditions noted are these: Cy5-CALM1 binding fluorescence, higher = more signal.
Assay [16] is described as follows: probe aWnt5a binding to arrayed compounds – biochemical, biotinylated probe, 635/667 nm fluorescence, primary screen (AID 1113).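 Also: score merges 667 nm fluorescence intensity with signal-to-noise per printed feature.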 The conditions noted are these: small-molecule microarray, higher = more signal.
The nature of assay [17]: probe aShh binding to arrayed compounds – biochemical, biotinylated probe, 635/667 nm fluorescence, primary screen (AID 1114).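 Also: probe is biotin-labelled aShh protein from a stem cell growth factor screen; measures binding of labelled protein to compounds printed on the slide; score merges feature fluorescence at 667 nm with signal-to-noise.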 The conditions noted are these: small-molecule microarray, higher = more signal.
Assay [18] can be described thus: probe aNog binding to arrayed compounds – biochemical, biotinylated probe, 635/667 nm fluorescence, primary screen (AID 1115).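 Also: probe is biotinylated aNog protein used at 0.15 µg/mL for 1 h at 4 C; z-score combines 667 nm fluorescence of each spot with its signal to noise.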 The conditions noted are these: small-molecule microarray, higher = more signal.
Assay [19] addresses Torsin-1A-interacting protein 1 (Homo sapiens) (UniProt Q5JTV8). The assay can be described thus: compound microarray binding of lysate hLAP1 – cell lysate, small-molecule microarray, COS7 lysate, 635/667 nm fluorescence, primary screen (AID 1116). The conditions noted are these: 635 nm fluorescence, higher = more signal.
The target in assay [20] is Alpha-bungarotoxin (Bungarus multicinctus) (UniProt P60615). The assay is described as follows: compounds binding labelled alpha-BTX control protein – biochemical, small-molecule microarray, Alexa647 label, 635/667 nm fluorescence, artefact control for SMM control protein annotation, profiling panel (AID 1117). Conditions: alpha-BTX-A647 binding fluorescence, higher = more signal.
Alpha-bungarotoxin (Bungarus multicinctus), sequence (P60615 whole entry, looked up): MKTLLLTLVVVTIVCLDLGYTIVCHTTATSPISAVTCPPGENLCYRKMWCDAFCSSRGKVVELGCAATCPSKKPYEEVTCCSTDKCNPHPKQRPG

Epidermal growth factor receptor (Homo sapiens), sequence (P00533 whole entry, looked up): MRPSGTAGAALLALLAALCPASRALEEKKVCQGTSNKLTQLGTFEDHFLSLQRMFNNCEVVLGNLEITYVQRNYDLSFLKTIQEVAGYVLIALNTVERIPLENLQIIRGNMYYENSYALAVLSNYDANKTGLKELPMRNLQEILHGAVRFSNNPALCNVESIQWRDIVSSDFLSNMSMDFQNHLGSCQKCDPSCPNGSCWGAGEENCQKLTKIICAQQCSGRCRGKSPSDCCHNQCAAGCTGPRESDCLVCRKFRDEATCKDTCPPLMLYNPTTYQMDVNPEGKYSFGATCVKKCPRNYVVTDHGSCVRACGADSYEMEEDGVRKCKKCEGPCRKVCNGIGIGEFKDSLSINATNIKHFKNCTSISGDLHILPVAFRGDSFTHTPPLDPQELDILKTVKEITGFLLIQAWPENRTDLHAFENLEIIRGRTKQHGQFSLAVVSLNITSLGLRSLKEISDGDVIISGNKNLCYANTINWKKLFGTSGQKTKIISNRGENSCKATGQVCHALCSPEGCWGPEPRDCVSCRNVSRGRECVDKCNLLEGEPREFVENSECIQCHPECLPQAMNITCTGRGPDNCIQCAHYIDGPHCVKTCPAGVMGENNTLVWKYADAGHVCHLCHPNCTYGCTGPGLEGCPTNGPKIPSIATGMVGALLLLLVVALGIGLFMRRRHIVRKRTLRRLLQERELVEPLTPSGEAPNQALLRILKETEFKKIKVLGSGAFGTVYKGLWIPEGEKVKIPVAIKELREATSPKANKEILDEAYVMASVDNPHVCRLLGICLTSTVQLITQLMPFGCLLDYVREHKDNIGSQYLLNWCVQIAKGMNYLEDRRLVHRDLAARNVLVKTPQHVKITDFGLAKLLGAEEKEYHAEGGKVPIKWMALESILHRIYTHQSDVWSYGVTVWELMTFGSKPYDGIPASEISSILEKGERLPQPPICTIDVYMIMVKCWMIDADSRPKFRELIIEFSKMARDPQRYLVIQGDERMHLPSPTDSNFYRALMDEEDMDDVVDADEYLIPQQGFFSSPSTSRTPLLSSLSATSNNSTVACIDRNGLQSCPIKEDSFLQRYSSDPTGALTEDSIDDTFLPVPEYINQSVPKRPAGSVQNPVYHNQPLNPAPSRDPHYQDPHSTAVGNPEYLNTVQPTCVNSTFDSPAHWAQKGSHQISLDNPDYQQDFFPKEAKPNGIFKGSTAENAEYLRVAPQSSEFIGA
Dickkopf-related protein 1 (Homo sapiens), sequence (O94907 whole entry, looked up): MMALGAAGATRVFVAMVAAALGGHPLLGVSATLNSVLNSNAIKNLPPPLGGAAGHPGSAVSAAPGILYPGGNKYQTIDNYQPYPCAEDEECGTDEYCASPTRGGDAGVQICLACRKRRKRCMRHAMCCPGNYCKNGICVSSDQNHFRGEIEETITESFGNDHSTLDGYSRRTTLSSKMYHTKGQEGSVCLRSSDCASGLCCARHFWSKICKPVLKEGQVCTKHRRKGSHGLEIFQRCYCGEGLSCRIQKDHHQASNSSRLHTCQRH
Follistatin-related protein 3 (Homo sapiens), sequence (O95633 whole entry, looked up): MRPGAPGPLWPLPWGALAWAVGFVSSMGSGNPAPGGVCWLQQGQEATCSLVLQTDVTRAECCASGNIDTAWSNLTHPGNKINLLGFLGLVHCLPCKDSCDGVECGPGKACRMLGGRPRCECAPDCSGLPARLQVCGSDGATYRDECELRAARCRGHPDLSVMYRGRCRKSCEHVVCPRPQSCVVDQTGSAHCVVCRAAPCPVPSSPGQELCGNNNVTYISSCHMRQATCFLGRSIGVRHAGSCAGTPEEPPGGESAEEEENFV
Fibroblast growth factor 10 (Homo sapiens), sequence (O15520 whole entry, looked up): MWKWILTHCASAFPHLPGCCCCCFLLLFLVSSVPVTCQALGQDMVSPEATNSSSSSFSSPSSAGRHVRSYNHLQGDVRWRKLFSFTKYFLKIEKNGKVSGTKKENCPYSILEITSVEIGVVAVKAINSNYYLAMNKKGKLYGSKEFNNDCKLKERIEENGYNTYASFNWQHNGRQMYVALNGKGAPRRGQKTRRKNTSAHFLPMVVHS
Left-right determination factor 2 (Homo sapiens), sequence (O00292 whole entry, looked up): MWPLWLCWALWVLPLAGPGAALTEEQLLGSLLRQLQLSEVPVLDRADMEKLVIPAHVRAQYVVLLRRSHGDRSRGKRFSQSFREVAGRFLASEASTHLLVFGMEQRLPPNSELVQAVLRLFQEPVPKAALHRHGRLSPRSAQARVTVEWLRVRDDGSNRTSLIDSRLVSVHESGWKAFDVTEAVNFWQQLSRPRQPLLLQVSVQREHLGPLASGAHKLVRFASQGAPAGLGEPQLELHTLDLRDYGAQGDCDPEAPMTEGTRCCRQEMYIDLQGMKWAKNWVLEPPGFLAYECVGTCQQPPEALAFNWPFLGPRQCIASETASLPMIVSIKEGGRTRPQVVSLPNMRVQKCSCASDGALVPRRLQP
Torsin-1A-interacting protein 1 (Homo sapiens), sequence (Q5JTV8 whole entry, looked up): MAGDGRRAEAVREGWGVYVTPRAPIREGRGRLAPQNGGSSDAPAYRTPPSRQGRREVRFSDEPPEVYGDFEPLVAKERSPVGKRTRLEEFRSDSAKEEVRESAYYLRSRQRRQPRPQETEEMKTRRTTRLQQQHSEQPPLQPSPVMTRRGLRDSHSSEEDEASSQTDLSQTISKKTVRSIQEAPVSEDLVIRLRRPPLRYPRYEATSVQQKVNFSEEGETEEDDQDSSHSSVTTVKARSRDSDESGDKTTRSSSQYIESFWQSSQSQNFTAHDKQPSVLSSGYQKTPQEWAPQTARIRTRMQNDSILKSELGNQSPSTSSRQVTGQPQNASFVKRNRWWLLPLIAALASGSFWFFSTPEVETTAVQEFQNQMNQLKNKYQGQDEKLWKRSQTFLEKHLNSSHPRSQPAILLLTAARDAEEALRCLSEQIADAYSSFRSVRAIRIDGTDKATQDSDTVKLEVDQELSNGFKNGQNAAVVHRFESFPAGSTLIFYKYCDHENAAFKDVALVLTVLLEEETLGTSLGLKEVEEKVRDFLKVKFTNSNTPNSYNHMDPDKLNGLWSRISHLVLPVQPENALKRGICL

`C=CCC(OC(C)=O)[C@@H]1[C@@H](N(Cc2cccc3ccccc23)C(=O)c2cccc3ccccc23)c2cc(OCCCO)ccc2N1C(=O)c1ccc(-c2ccccc2)cc1` (stereo not given in full): the composite z-score in assay [1] is 0.17; in [2], 0.0752; in assay [3] it was -0.0302; in [5] it was 0.0819; in assay [6], 0.0512; in [7], 0.364. In addition, the composite z-score is -0.184 in [8]; 0.0116 in assay [9]; 0.855 in assay [10]; -0.0699 in assay [11]; 0.79 in assay [13]; 0.0898 in assay [14]. Moreover, the composite z-score in assay [15] was 0.766; in assay [16] it was 0.0229; in assay [17], -0.117; in assay [18], -0.215; in [19], 0.197; in assay [20], -0.574. Besides, the z-score is -0.566 (inactive) in assay [4] and -0.599 in assay [12].

Take `COCCOC(=O)N1C(=O)[C@@]2(c3cc(C#CCNC(N)=O)ccc31)[C@H](C(=O)N1CCc3cc(OC)c(OC)cc3C1)[C@H]1C(=O)O[C@H](c3ccccc3)[C@H](c3ccccc3)N1[C@@H]2c1ccccc1OCCO`: the composite z-score in assay [1] worked out at 1.26; in assay [2] it was 0.073; in assay [3], 0.315; in assay [5] it was 1.41; in [6] it was 1.14; in assay [7] it was 0.873. Besides, the composite z-score in [8] is 1.14; in assay [9] it was 0.246; in assay [10], 0.586; in assay [11], 0.843; in assay [13] it was 0.76; in assay [14] it was 1.29. Further, the composite z-score is 0.582 in assay [15]; -0.0786 in [16]; -0.305 in assay [17]; 0.39 in assay [18]; 1.03 in assay [19]; 1.85 in assay [20]. For the same molecule, the z-score in [4] is 0.0466 (inactive); in assay [12] it was -1.03.

Consider `NC(N)=NCCCn1cc(CNC(=O)[C@@H](N)Cc2ccccc2)nn1`, for which the composite z-score in assay [1] was 1.23; in assay [2], 0.174; in [3] it was 0.34; in [5] it was 0.697; in assay [6] it was 0.0853; in assay [7], -0.38. Besides, the composite z-score is 1.36 in assay [8]; 0.0571 in [9]; 0.9 in [10]; -0.15 in assay [11]; 0.566 in [13]; -0.806 in [14]. Besides, the composite z-score in [15] is -0.458; in assay [16], -0.128; in assay [17], -0.0146; in assay [18], 0.0472; in [19] it was 0.984; in assay [20] it was 0.0071. Moreover, the z-score in assay [4] was 0.292 (inactive); in [12], -0.332.

As for `CCCCC(=C=CC[C@@H](O)c1ccccc1OCCO)C[C@@H](O)COCc1ccccc1`, the composite z-score in assay [1] was 1.15; in assay [2], -0.126; in [3] it was 0.142; in assay [5] it was 0.114; in assay [6] it was -0.158; in [7], -1.14. The composite z-score is -0.126 in assay [8]; -0.498 in assay [9]; 0.596 in [10]; 0.0941 in [11]; -0.608 in assay [13]; -0.275 in assay [14]. The composite z-score is -0.0639 in assay [15]; 0.384 in [16]; -0.237 in [17]; -0.124 in [18]; 0.694 in [19]; 1.02 in assay [20]. Also, the z-score was -0.705 (inactive) in assay [4] and -1.45 in [12].

On to `CC(CO)N1C(=O)[C@@H]2[C@H]3C(=O)OCC=C[C@H]3OC23C=CCN(C(C)(C)C)C(=O)[C@@H]13` (stereo not given in full), for which the composite z-score is 0.115 in [1]; -0.323 in assay [2]; 0.129 in assay [3]; -0.0566 in assay [5]; -0.764 in [6]; -1.14 in assay [7]. Besides, the composite z-score is -0.205 in assay [8]; -0.496 in assay [9]; -0.197 in assay [10]; -1.89 in assay [11]; -0.7 in assay [13]; -0.119 in assay [14]. Besides, the composite z-score in assay [15] is -0.72; in assay [16], 0.308; in assay [17], -0.289; in assay [18], -0.158; in [19] it was -1.13; in assay [20], 0.193. For the same molecule, the z-score is 0.74 (inactive) in assay [4] and -0.619 in [12].

In the case of `CC(C)N1C(=O)c2ccccc2[C@@H](C(=O)NC2CC2)[C@@H]1c1ccc(CO)cc1`, the composite z-score in [1] is 0.869; in assay [2], -0.18; in assay [3], -0.194; in [5], -0.114; in assay [6] it was 0.621; in [7] it was -0.0202. Moreover, the composite z-score in assay [8] was 0.552; in assay [9] it was 0.37; in [10] it was 1.13; in assay [11], -0.142; in [13], 0.415; in [14], 1.01. Moreover, the composite z-score in assay [15] was 0.343; in [16], -0.0236; in [17], -0.282; in [18] it was -0.288; in assay [19] it was 0.997; in assay [20], 0.654. Moreover, the z-score was 0.381 (inactive) in assay [4] and 0.0045 in [12].

(Values after PubChem BioAssay.)
